Source: PubChem (several laboratories)
Hits are enriched below; roughly 0.87% of the tested compounds scored in any of these assays.
MRP reversal: MRP-mediated drug resistance reversal. hit rate 0.04% among 85,000. AID 602. H69AR cells + 2 uM doxorubicin, CellTiter-Glo, 72 h. differential viability (reversal), % at 10 µM;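 active = viability drop by adding the cancer drug above about 55%, with treated viability meeting a 40% cutoff, limit read from the data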;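 note: larger differential means the compound sensitizes cells more to doxorubicin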
Candida biofilm: kills Candida albicans biofilms; C. albicans biofilm + clotrimazole, Alamar Blue; inhibition, % at 6 µM; hit rate 0.14% among 85,000;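 active = inhibition above 20%; inactive = inhibition below 20%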;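 note: preformed 24 hr biofilms exposed to compound for 48 hr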
MRP-1 activ: activators of MRP-1 | H69AR cells + doxorubicin, viability rescue, CellTiter-Glo | viability increase, % at 10 µM | hit rate 0.61% among 140,000;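 active = viability gain under doxorubicin at or above a set limit, the compound median plus 3 SD, cut at about 4.7% in these data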;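 note: MRP-1 overexpressing cells given doxorubicin 25 µM after compound pretreatment; 18-22 h compound pretreatment then 72 h with doxorubicin before readout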
sEH inhibitor: inhibitors of human soluble epoxide hydrolase; recombinant human sEH enzymatic activity assay; inhibition, % at 2 µM; hit rate 0.34% among 91,000; AID 707; in the data active = inhibition above about 80%
Target sequence (P34913 whole entry, looked up): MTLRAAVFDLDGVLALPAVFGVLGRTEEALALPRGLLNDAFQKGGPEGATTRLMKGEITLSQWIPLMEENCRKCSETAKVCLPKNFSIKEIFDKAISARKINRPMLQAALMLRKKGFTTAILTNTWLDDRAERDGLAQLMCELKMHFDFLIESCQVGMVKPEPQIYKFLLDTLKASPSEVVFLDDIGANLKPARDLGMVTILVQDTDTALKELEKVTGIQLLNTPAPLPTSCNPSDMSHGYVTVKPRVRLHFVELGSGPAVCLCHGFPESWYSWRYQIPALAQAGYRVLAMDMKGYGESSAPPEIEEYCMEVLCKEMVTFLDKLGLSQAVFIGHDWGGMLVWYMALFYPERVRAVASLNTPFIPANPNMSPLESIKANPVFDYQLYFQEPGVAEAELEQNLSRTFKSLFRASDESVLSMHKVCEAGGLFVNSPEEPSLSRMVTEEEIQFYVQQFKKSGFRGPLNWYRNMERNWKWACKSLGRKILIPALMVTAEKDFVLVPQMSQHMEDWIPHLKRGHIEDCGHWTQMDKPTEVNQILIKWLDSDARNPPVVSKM
sEH act: activators of human soluble epoxide hydrolase; purified human sEH enzymatic activity, activator screen; P34913; hit rate 0.04% among 91,000; AID 717; activation, % at 2 µM; in the data active = activation above about 37%
Numbers stand for hits; - = inactive; . = no result shown.

SMILES | MRP reversal | Candida biofilm | MRP-1 activ | sEH inhibitor | sEH act
O=C(CC1SC(=O)N(Cc2ccc(Cl)cc2)C1=O)Nc1nccs1 (stereo not given) | . | . | 12 | . | .
Cc1ccc(-c2nnc(SCC(=O)N/N=C/c3ccc(C)s3)n2-c2ccc(C)cc2)cc1 | . | . | - | . | .
CCCn1c(C)cc(/C=C(\C#N)C(=O)OCC(=O)NC(=O)NCC)c1C | - | - | - | - | -
COc1ccc(Cl)cc1N(C(=O)Nc1cccc(Cl)c1)C1=NCC(C)S1 (stereo not given) | . | . | - | . | .
Cc1ccc(C(=O)NCc2ccco2)cc1S(=O)(=O)Nc1cccc(Cl)c1 | . | . | - | - | -
O=C(Nc1ccc([N+](=O)[O-])cn1)C1CC2CCC1C2 (stereo not given) | . | . | - | . | .
CC(C)CNC(=O)CSc1nnc(-c2cccc(S(=O)(=O)N3CCCCC3)c2)o1 | - | - | - | - | -
COC(=O)Cn1c(CCC(=O)O)ccc1-c1ccccc1 | - | 31 | - | - | -
O=C(NCCC1=CCCCC1)C1CCCN(S(=O)(=O)c2ccc(F)cc2)C1 (stereo not given) | - | - | - | - | -
COc1ccccc1CNC(=O)c1c(N)n(CCCN2CCOCC2)c2nc3ccccc3nc12 | . | . | - | - | 117
Cc1ccccc1NC(=O)/C(=C/c1ccco1)c1ccccc1 | - | - | - | - | -
COc1ccc(-c2cn3c(C)c(C(=O)Nc4ccncc4)sc3n2)cc1 | - | - | - | - | -
CCOC(=O)C1CCN(c2c(N(C)Cc3ccco3)c(=O)c2=O)CC1 | - | 22 | - | - | -
CCn1c(SCC(=O)NCc2ccccc2)nc2c(c1=O)SC(C)C2 (stereo not given) | - | - | - | . | .
COc1ccc2nc(NC(=O)CCN3C(=S)NC(C)(C)CC3C)sc2c1 (stereo not given) | . | . | - | . | .
CCCCOC(=O)Nc1ccc(C(N)=O)cc1 | - | - | - | - | -
Nc1ccccc1SCc1cn2ccccc2n1 | . | . | - | . | .
N#CCSc1nc2ccc(N3CCCCC3)cc2c(=O)n1Cc1ccccc1 | - | - | 4.8 | - | -
CCCCCOc1ccc(/C=c2\sc3nc(=O)c(-c4ccccc4)nn3c2=O)cc1OC | . | . | - | . | .
CC(=O)N1CCN=C1SCc1ccc(Cl)cc1 | - | - | 6.4 | . | .
CCOC(=O)C1=C(C)N=C2SC(C)C(=O)N2C1c1ccc(OCC)c(OCC)c1 (stereo not given) | - | - | - | - | -
N#Cc1c(-c2ccccc2)nc(SCC(=O)Nc2ccccc2)[nH]c1=O | . | . | 9.6 | . | .
O=C1N=C(c2ccccc2)S/C1=C\c1cccs1 | - | - | 6.7 | - | -
O=C(NC1CCCCC1)N1CCCC(c2nc(-c3cccs3)no2)C1 (stereo not given) | - | - | - | 96 | -
O=C(O)c1ccc(N2C(=O)C3ON(c4ccccc4)C(c4ccccc4F)C3C2=O)cc1 (stereo not given) | - | - | - | - | 44
SMILES | MRP reversal | Candida biofilm | MRP-1 activ | sEH inhibitor | sEH act
CN(CC(O)COCc1ccc2c(c1)OCO2)C1CCCCC1 (stereo not given) | . | . | - | . | .
N#Cc1c(-c2ccco2)nc(SCC(=O)Nc2ccc(S(N)(=O)=O)cc2)[nH]c1=O | . | . | - | - | -
CCCCOC(=O)Nc1ccc(C(C)C)cc1 | - | - | 6.0 | - | -
Brc1ccc(-c2csc3ncnc(-n4nnc5ccccc54)c23)cc1 | . | . | - | . | .
COc1ccc(C2C3C(C)=NN=C3CC(C)(O)C2C(C)=O)cc1 (stereo not given) | . | . | - | . | .
Nc1c(C(=O)NCc2ccc3c(c2)OCO3)c2nc3ccccc3nc2n1CCCN1CCOCC1 | - | - | - | . | .
Cc1cccc(NC(=O)Cc2coc3ccc4ccccc4c23)n1 | - | - | - | - | -
CCOC(=O)c1nnc(-c2ccc(C)cc2)nc1Oc1ccc(Cl)cc1Cl | . | . | 5.0 | - | -
CCc1ccc(NC(=O)Nc2ccc3c(c2)N(C)C(=O)CS3)cc1 | - | - | - | 91 | -
COc1ccc(-c2cc3nc(-c4ccccc4)cc(N4CCC5(CC4)OCCO5)n3n2)cc1 | - | - | 9.0 | - | -
CCc1ccccc1NC(=O)/C(=C/c1ccco1)c1ccccc1 | - | 67 | - | - | -
CC(C)(C)c1ccc(C(=O)N2CCC(C(=O)NCCC3=CCCCC3)CC2)cc1 | . | . | - | 86 | -
Cc1nc(NC(=O)CSc2nc3cccnc3n2C2CCCCC2)sc1C | - | - | - | - | -
O=CNc1ccc(S(=O)(=O)NCc2ccccc2)cc1 | - | - | - | - | 39
O=C(N/N=C/c1ccccc1[N+](=O)[O-])c1ccc(COc2ccccc2-c2ccccc2)cc1 | . | . | 7.3 | . | .
CCC(C)[C@H](NC(=O)NCc1ccccc1Cl)C(=O)OC (stereo not given in full) | - | - | - | 95 | -
Cc1c(NC(=O)c2ccccc2NS(=O)(=O)c2ccc(Br)cc2)c(=O)n(-c2ccccc2)n1C | - | - | 5.3 | - | -
COc1cccc(/C=N/NC(=O)CN2CC(c3ccccc3)CC2=O)c1OC (stereo not given) | . | . | - | . | .
CCn1c(SCc2ccc(Cl)cc2)nc2nc3c(cc2c1=O)CCCC3 | . | . | 5.4 | . | .
N#Cc1cc2c(nc1SCc1ccc(Cl)cc1)CCCC2 | - | - | 6.8 | - | -
Cc1ccc(C)n1-c1ccc(C(=O)NN)cc1 | . | . | - | . | .
CC1CN(C(=O)C2(C)CC2(Cl)Cl)CC(C)O1 (stereo not given) | . | . | - | . | .
CCN(CCCNC(=O)CCCCn1c(=O)[nH]c2ccccc2c1=O)c1ccccc1 | - | - | - | 80 | -
CCOC(=O)c1nnc(-c2ccc(C)cc2)nc1Oc1ccccc1Cl | . | . | - | - | -
O=C(CC1C(=O)N(c2ccccc2)C(=S)N1c1ccccc1)c1ccccc1 (stereo not given) | . | . | - | . | .
SMILES | MRP reversal | Candida biofilm | MRP-1 activ | sEH inhibitor | sEH act
N#Cc1c(-c2ccccc2)[nH]c(=S)[nH]c1=O | - | - | 4.7 | - | -
N#C/C(C(=O)N1CCOCC1)=C1/SC(Cc2ccccc2)C(=O)N1c1ccccc1 (stereo not given) | - | - | - | . | .
O=C(c1ccc2c(=O)n(Cc3ccc4c(c3)OCO4)c(=S)[nH]c2c1)N1CCCCC1 | - | - | - | 82 | -
CC(NC(=O)c1ccc(Br)cc1)c1ccc2c(c1)CCCC2 (stereo not given) | . | . | 5.6 | . | .
O=C(CCCCCn1c(=S)[nH]c2ccccc2c1=O)NCc1ccc2c(c1)OCO2 | . | . | - | 83 | -
Cc1cc(C)cc(N(CC(=O)NC2CCCCC2)C(=O)c2ccc(C)s2)c1 | . | . | - | - | -
CCc1c(C)nc2ncnn2c1N1CCC(C(=O)Nc2ccc(C)cc2)CC1 | - | - | - | 83 | -
CCOC(=O)CC(=O)CSc1nc2ccccc2c(=O)n1-c1ccc(C(=O)NCCOC)cc1 | - | - | - | - | -
CCc1nnc(NC(=O)CSc2nc3cccnc3n2C2CCCCC2)s1 | - | - | 4.8 | - | -
COc1ccc(C2(CNC(=O)c3ccc(OC)c([N+](=O)[O-])c3)CCCCC2)cc1OC | . | . | - | . | .
CCOc1cc(CNC(C)C)c(Cl)cc1OCC(=O)NCCc1ccccc1 | . | . | - | - | -
CCCCOC(=O)Nc1ccc(S(=O)(=O)Nc2ccc([N+](=O)[O-])cc2)cc1 | . | . | 4.7 | . | .
N#Cc1c(-c2cccs2)nc(SCC(=O)c2cccs2)[nH]c1=O | . | . | 5.6 | - | -
Cc1nc2c(ccc3nc(NC(=O)C(c4ccccc4)c4ccccc4)sc32)s1 | . | . | 15 | . | .
Cc1ccc(S(=O)(=O)N2CCC(C(=O)N[C@@H](C)C(=O)Nc3ccc4c(c3)OCO4)CC2)cc1 | - | - | 6.2 | - | -
CC(/C=N\NC(=O)CN1CCN(S(=O)(=O)c2ccc(C)cc2)CC1)=C\c1ccccc1 | . | . | 5.8 | . | .
Cc1ccc(S(=O)(=O)NC(=O)c2cc(C)n(-c3ccccc3)c2C)cc1 | . | . | - | . | .
c1cncc(-c2ccnc3ncnn23)c1 | . | . | - | . | .
